RORgamma inh: ROR gamma (mouse) transcription inhibition | P51450 | Potency, µM (doses to about 53.6 µM), without a hit: at the top dose activity change, negative = inhibition, most hits filed as inhibitors | AID 2551 | Drosophila S2 Gal4-RORgamma UAS-luciferase reporter, 20 h | hit rate 5.4% among 310,000; note: % is set by controls: 0 for no effect and ±100 for the full control effect; nearly all actives have a fitted effect of over 60% in size
Target sequence (P51450 whole entry, looked up, the tested form may be a part): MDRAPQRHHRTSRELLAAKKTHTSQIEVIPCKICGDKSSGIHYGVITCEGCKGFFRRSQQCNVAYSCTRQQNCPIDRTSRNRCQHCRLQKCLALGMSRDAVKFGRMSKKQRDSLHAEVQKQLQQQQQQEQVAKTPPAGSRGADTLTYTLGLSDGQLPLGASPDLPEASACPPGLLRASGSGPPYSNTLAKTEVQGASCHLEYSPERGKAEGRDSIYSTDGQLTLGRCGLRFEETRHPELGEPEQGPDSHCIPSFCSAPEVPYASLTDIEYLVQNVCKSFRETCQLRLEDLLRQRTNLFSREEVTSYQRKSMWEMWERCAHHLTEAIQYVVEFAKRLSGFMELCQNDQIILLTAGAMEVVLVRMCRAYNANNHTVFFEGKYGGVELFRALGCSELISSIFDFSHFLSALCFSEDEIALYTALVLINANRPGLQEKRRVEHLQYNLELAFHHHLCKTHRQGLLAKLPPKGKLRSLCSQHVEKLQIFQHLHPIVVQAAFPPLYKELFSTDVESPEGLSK
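Drosophila S2 cells stably expressing Gal4-DBD/mouse RORγ fusion under metallothionein promoter plus UAS-luciferase; compound 1 h, then 700 uM CuSO4 induction for 20 h at ambient temperature; inhibition read as reduced luminescence.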
TGFb inhibitor: blocks TGF-b signaling; HepG2 CAGA-GFP TGF-b/SMAD3 reporter, GFP fluorescence, 18 h; TGF-beta stimulated, 500 pg/mL final; Potency, µM (titrated, usually from 46.1 µM), inactives show at the highest dose activity, negative = inhibition, hits mostly inhibitors; hit rate 1.2% among 410,000; AID 588855; note: % is set by controls: 0 for no effect and ±100 for the full control effect; nearly all actives have a fitted effect of over 65% in size
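Inhibition of TGF-beta-driven CAGA-GFP reporter expression in HEPG2 cells is measured by cellular GFP fluorescence after 18 h stimulation with 500 pg/mL recombinant TGF-beta in 1% FBS medium at 37 degrees C.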
HepG2 tox: kills HepG2 cells in TGF-b inhibitor counter-screen. AID 588856. Potency, µM (top dose mostly 46.1 µM), without a hit: at the highest dose activity change, negative = cytotoxicity, actives largely listed as cytotoxic. hit rate 0.76% among 410,000. HepG2 CAGA-GFP viability, ATP luminescence, 18 h
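HepG2 CAGA-GFP cells (1000/well, DMEM with 1% FBS) received compound, then TGF-beta at 500 pg/mL final, and were incubated 18 hours at 37 degrees C. Viability was read by CellTiter-Glo luminescence. Media-only wells were set as complete cell-killing and DMSO as no toxicity.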
ATXN2 expr inh: ATXN2 expression inhibition | HEK-293 ATXN2-luciferase reporter, luminescence, 24 h | Potency, µM (titrated, usually from 57 µM), inactives show at the highest dose activity change, negative = inhibition, actives largely listed as inhibitors | hit rate 0.72% among 360,000 | AID 1745845; note: % is set by controls: 0 for no effect and ±100 for the full control effect; nearly all actives have a fitted effect of over 55% in size
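qHTS (up to 57 uM final) was run with 24 h compound exposure of reporter cells at 37 °C. Each well was multiplexed: SteadyGlo luminescence measured ATXN2-luciferase expression after a fluorogenic Gly-Phe-AFC viability readout (25 uM final).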
VP16 counter: Gal4-VP16 reporter inhibition counter-screen. Potency, µM (series often up to 53.6 µM), for the others: at the top dose activity, negative = inhibition, usual class: inhibitors. AID 2546. hit rate 3.5% among 310,000. Drosophila S2 Gal4-VP16 UAS-luciferase, luminescence, 20 h;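 note: Gal4-VP16 expression switched on by copper sulfate through the metallothionein promoter; % is set by controls: 0 for no effect and ±100 for the full control effect; nearly all actives have a fitted effect of over 50% in size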
ATXN viability: cell viability loss in ATXN counter-screen; Potency, µM (titrated, usually from 56.7 µM), hits mostly cytotoxic; S2 cells (HEK-293 line with an ATXN2-luciferase reporter) viability, CellTiter-Fluor protease fluorescence, 24 h; AID 651635; hit rate 0.49% among 400,000; note: nearly all actives have a fitted effect of over 40% in size
The depositor's hits bear a star; i = inactive; ? = inconclusive; . = not tested or not shown; [ ] = another dose, or the depositor's remark. Only some compounds are listed: those with a hit (about 6.1% of all), similar ones and a draw of the others. Calls come from the whole dose curve; as a rule, active = well fitted curve in the direction sought with a large enough effect; inconclusive = small, poorly fitted or top-dose-only effect, or another doubt; inactive = no such curve, though single readings can be large; an effect the other way counts as inactive or inconclusive. Potency is the fitted concentration of half-maximal effect.

SMILES	RORgamma inh	TGFb inhibitor	HepG2 tox	ATXN2 expr inh	VP16 counter	ATXN viability
CNC(=O)C(Sc1nc(C)nc2c1oc1ccccc12)C(C)=O (configuration not stated)	33%	29%	3%	8%	7.1µM*	i
O=c1c2sc3ccccc3c2n(Cc2ccccc2)c(=O)n1CCc1ccccc1	.	0%	4%	8%	.	i
CCNC(=S)N/N=C/c1c(Cl)cccc1Cl	2.5µM*	-5%	-2%	.	2.8µM*	?
CN(CC(=O)Nc1ccc(SC(F)F)cc1)C1CCCCC1	22%	0%	0%	-13%	0%	i
CC(/C=C1\SC(=S)N(CCC(=O)Nc2ccc(O)cc2)C1=O)=C\c1ccccc1	14µM*	?	1%	-31%	14µM*	?
Cc1ccc(-c2cnc(NC(=O)CCC(=O)N3CCCCC3)n2C)cc1	3.5µM*	8%	-5%	9%	7.9µM*	i
COCCCNC(=O)C(C)n1c2ccccc2c2cnn(C)c(=O)c21 (configuration not stated)	.	-24%	-8%	14%	.	i
CCCCn1cnc2c(oc3nc4c(cc32)CCCC4)c1=O	10µM*	-7%	1%	.	?	i
Cc1ccc(CSc2nnc(-c3ccc4c(c3)OCO4)o2)cc1	37%	?	5%	14%	5%	i
CCN(CC)CCC(c1cc(OC)c(OC)c(OC)c1)c1c(OC)cc(OC)c2c1OC(=O)CC2c1ccc(N(C)C)cc1 (configuration not stated)	31%	5%	-3%	.	-3%	.
Cc1cc(Cl)ccc1OCC(=O)NC(=S)Nc1ccccc1N1CCOCC1	4.5µM*	-7%	-15%	-15%	?	i
CCc1nnc2c3ccccc3nc(Nc3ccc(F)cc3C)n12	.	0%	-1%	-11%	.	i
CCOc1ccc(C2c3c(oc4ccc(C)cc4c3=O)C(=O)N2CCCN2CCOCC2)cc1 (configuration not stated)	.	8%	2%	1%	.	i
CCC1CN(CC(=O)N(C)Cc2nc3ccccc3[nH]2)Cc2cc(OC)ccc2O1 (configuration not stated)	.	.	.	.	.	i
O=C(CC1OC(=O)c2ccccc21)Nc1ccc(Cl)c(S(=O)(=O)N2CCCCC2)c1 (configuration not stated)	.	0%	8.9µM*	-5%	.	i
CCCCn1c(=N)n(CCCOc2ccc(F)cc2)c2ccccc21	.	16µM*	13µM*	.	.	.
Cc1ccc(C(=O)Nc2nc(-c3ccccn3)cs2)s1	.	?	-8%	?	.	i
COc1ccc(OC)c(/C=C2\Cc3ccccc3C2=O)c1	.	-24%	-32%	.	.	.
COc1cccc(-c2nc3c(c(SCC(=O)Nc4cccc(C)c4C)n2)Cc2c(CO)cnc(C)c2O3)c1	.	?	-15%	.	.	.
O=C(CSc1nc2ccccc2nc1Cc1ccc(Cl)cc1)N1CCCCC1	.	?	-43%	.	.	.
Cc1cc(N/C=C/C(=O)c2cccs2)ccc1F	-1%	-16%	-28%	49%	0%	?
CC1(Cc2cc(Cl)ccc2C(F)(F)F)C(=O)Nc2cc(F)ccc21 (configuration not stated)	.	?	-85%	?	.	?
O=C(N/N=C1/C[C@@H](O)[C@@H](O)[C@@H]2[C@@H]3C(=O)N(C4CCCCC4)C(=O)[C@H]3CC[C@@H]12)OCc1ccccc1	33%[10 µM]	.	.	.	4%[10 µM]	.
N#CC1=C(N)C(C#N)(C#N)C(c2cccnc2)C2CC(c3ccccc3)CC=C12 (configuration not stated)	11µM*	-21%	3%	10%	18µM*	i
COc1cccc(N2CCN(C(=O)c3c(C)oc4ncnc(N5CCCCC5)c34)CC2)c1	.	?	-17%	-25%	.	i
SMILES	RORgamma inh	TGFb inhibitor	HepG2 tox	ATXN2 expr inh	VP16 counter	ATXN viability
COc1ccc(CCNC(=O)c2cc(=O)[nH]c3ccc(S(=O)(=O)N4CCCCC4C)cc23)cc1OC (configuration not stated)	.	0%	-2%	.	.	.
COc1ccccc1NC(=O)Cn1c(=O)n(Cc2cccs2)c(=O)c2cccnc21	.	-3%	-23%	-23%	.	i
N#CC1=C(c2ccccc2)/C(=C/c2ccccc2)OC1=O	3.5µM*	?	-8%	?	2.2µM*	.
COc1ccc2c(c1)CC/C(=C/c1cc(OC)c(OC)c(OC)c1)C2=O	21%	-5%	0.14µM*	?	?	i
CC(C)CNC(=S)NC(=O)c1ccccc1Cl	5µM*	-14%	-8%	38%	11µM*	i
Cc1ccccc1C(=O)/C(C#N)=N/Nc1c(C)n(C)n(-c2ccccc2)c1=O	8.9µM*	?	-5%	7.1µM*	20µM*	?
O=C(CCN1C(=O)c2ccccc2C1=O)NC(=S)Nc1ccccc1Cl	?	-10%	-5%	.	?	i
CCOc1ccc(NC(=S)Nc2ccc(OC)cc2)cc1	7.9µM*	?	0%	-14%[11.3 µM]	?	i
CCNc1nc(SC(C)C(=O)OC)nc(N(C)C)n1 (configuration not stated)	34%	-8%	-7%	-4%[11.3 µM]	3%	i
CC(C)(C)c1ccc(NC(=O)COC(=O)c2ccc(NS(=O)(=O)c3ccc(F)c(F)c3)cc2)cc1	35%	14µM*	-46%	6%	?	i
CC(=O)Nc1ccc(/C(C)=N/Nc2nc(Nc3cccc4ccccc34)nc(N3CCOCC3)n2)cc1	5.6µM*	-23%	-54%	2%	11µM*	i
Cc1ccc(C(=O)NCCn2cc(SCC(=O)N3CCOCC3)c3ccccc32)cc1	13µM*	1%	-4%	5%	-1%	i
CN1CCN(c2ccc(S(=O)(=O)N3CCCCC3)cc2NC(=O)/C=C/c2ccc(OC(F)F)cc2)CC1	.	?	-100%	-34%	.	i
CC(c1ccccc1)n1c(-c2ccc(Cl)cc2)n[nH]c1=S (configuration not stated)	5.6µM*	-18%	-36%	4%	6.3µM*	i
CCc1nnc(NC(=O)c2cc(Cl)ccn2)s1	4.5µM*	-19%	-19%	?	7.1µM*	i
CC(=O)N1CC(=O)N=C1SCC(=O)Nc1nc(-c2ccccc2)c(-c2ccccc2)s1	7.1µM*	-5%	6%	-13%	7.9µM*	i
Cc1sc2ncn(CC(=O)N3CCN(c4cccc(Cl)c4)CC3)c(=O)c2c1S(=O)(=O)N1CCC(C)CC1	.	?	-23%	-6%	.	?
CCOC(=O)Cc1csc(NC(=S)NC(=O)c2cc(OC)c(OC)c(OC)c2)n1	?	-2%	0%	.	4%	i
COc1cccc(N2CCN(C(=O)Cn3c(-c4cccs4)cc4ccccc43)CC2)c1	.	?	-13%	-5%	.	i
N#CC1=C(N)SC(N)=C(C#N)C1CCc1ccccc1	7.9µM*	-21%	-25%	-5%	?	i
C=CS(=O)(=O)c1c2cc(OC)ccc2nc2ccc(OC)cc12	.	?	14µM*	?	.	.
Cc1c(NC(=S)NC(=O)Cc2ccccc2)cccc1C(=O)O	1%	0%	-1%	5%	-3%	i

Bioassay records (PubChem BioAssay)
